Consider 39 molecules from PubChem BioAssay (EPA / NIEHS).

“And” between values parts separate entries of the source, which are not always exact repeats. Identical values can stand only once. Results filed as inconclusive are left out. Where a structure was tested more than once in an assay, its records may differ in their call. The source made the active and inactive calls. The calls were made as follows: active = hit-call score of the fitted dose curve at least 0.9, where 1 is the maximum; inconclusive = response in the unintended direction; inactive = score below 0.9.

As usually defined, the AC50 is the concentration giving half of the maximal activity seen.

Sequence of Peroxisome proliferator-activated receptor gamma (Homo sapiens) (P37231 whole entry, looked up): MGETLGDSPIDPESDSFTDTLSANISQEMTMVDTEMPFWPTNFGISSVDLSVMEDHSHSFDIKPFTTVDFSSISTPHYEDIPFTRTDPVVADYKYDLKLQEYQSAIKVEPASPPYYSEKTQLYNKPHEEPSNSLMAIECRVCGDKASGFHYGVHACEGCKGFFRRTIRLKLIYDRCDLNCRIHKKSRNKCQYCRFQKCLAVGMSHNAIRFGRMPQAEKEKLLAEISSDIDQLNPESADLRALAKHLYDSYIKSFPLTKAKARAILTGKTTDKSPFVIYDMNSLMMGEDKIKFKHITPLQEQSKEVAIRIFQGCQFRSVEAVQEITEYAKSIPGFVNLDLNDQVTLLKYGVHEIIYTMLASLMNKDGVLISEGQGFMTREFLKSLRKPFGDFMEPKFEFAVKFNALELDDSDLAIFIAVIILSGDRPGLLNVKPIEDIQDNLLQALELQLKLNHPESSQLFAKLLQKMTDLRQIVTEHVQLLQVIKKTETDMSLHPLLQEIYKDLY

This assay concerns the target Peroxisome proliferator-activated receptor gamma (Homo sapiens) (UniProt P37231). Nature of the assay: ATG_PPARg_TRANS: Attagene TRANS-FACTORIAL HepG2 Assay for human Peroxisome Proliferator-activated Receptor-gamma (PPARg) (AID 2283007). How it is done: ATG_TRANS is a cell-based, multiplexed-readout assay that uses HepG2, a human liver cell line, with measurements taken at 24 hours after chemical dosing in a 24-well plate.ATG_PPARg_TRANS is one of 30 assay component(s) measured or calculated from the ATG_TRANS assay. It is designed to make measurements of mRNA induction, a form of inducible reporter, as detected with fluorescence intensity signals by Reverse transcription polymerase chain reaction (RT-PCR) and Capillary electrophoresis technology.Data from the assay component ATG_PPARg_TRANS was analyzed into 1 assay endpoint. This assay endpoint, ATG_PPARg_TRANS, was analyzed in the positive analysis fitting direction relative to DMSO as the negative control and baseline of activity. Using a type of inducible reporter, measures of mRNA for gain-of-signal activity can be used to understand the reporter gene at the transcription factor-level as they relate to the gene PPARG. Furthermore, this assay endpoint can be referred to as a primary readout, because this assay has produced multiple assay endpoints where this one serves a reporter gene function. To generalize the intended target to other relatable targets, this assay endpoint is annotated to the nuclear receptor intended target family, where the subfamily is non-steroidal.
Human liver HepG2 cells are transiently transfected with multiple reporter transcription units (MRTUs) in 6-well plates using FuGene 6 reagent (Roche; 3 ml FuGene/1 mg DNA). The MRTU constructs are regulated by a cis-regulating element (promoter). […] A major difference between the CIS and TRANS system is that in CIS activities of endogenous TFs are measured, whereas the TRANS assay evaluates changes in activities of exogenous, chimeric NR-Gal4 proteins. […] At the end of 24 hour incubation, total RNA was isolated using TriZol reagent (Invitrogen). The isolated RNA is then reverse-transcribed using oligo(dT) primer and Mo-MLV reverse transcriptase (Invitrogen) with DNAse I (Ambion) treatment for 30 min. The one-tenth of the produced cDNA was amplified by PCR using Taq DNA polymerase (Invitrogen) and two reporter sequence-specific primers. The PCR products were fluorescently labeled by primer extension with 6-arboxyfluorescein (6-FAM) 5'-labeled reporter sequence-specific primer (2 min at 95 C, 20 s at 68 C and 10 min at 72 C) and these products were digested with 5U of HpaI (New England Biolabs) for 2h at 37 C. The fragments were purified using Qiaquick PCR columns (Qiagen), analyzed on an ABI 3130xL genetic analyzer (Applied Biosystems) with peak positions identified by using a set of X-rhodamine (ROX)-labeled MapMarker1000 molecular weight standards (BioVentures). The raw capillary electrophoresis data was processed using Attagraph software (Attagene).
For `O=[N+]([O-])c1c(Cl)c(Cl)cc(Cl)c1Cl`, the AC50 is 0.905 µM (active). As for `COP(=S)(OC)Oc1ccc(S(=O)(=O)N(C)C)cc1`, the call was inactive. On the same count and under the same terms, under `C(=NC1CCCCC1)=NC1CCCCC1` stands “inactive”.

Consider `CCC1(c2ccc(N)cc2)CCC(=O)NC1=O` (stereo not given), for which the outcome was inactive. Same read-out and setting: under `CC(=[OH+])/C=C(/C)[O-].CC(=[OH+])/C=C(/C)[O-].CC(=[OH+])/C=C(/C)[O-].[Al]` stands “inactive”; under `CCC(=O)c1ccccc1`, “inactive”. Same read-out and setting: under `CCN(CC)C(=O)Cl` stands “inactive”; under `CCOP(=O)(CN(CCO)CCO)OCC`, “inactive”. Regarding `O=C(O)Cc1ccccc1`, the outcome was inactive. The same measure, in the same setting: for `C[C@]12CCC(=O)C[C@@H]1CC[C@@H]1[C@@H]2CC[C@]2(C)[C@@H](O)CC[C@@H]12` the value was “inactive”. The same measure, in the same setting: for `NNC(=S)NN` the value was “inactive”; for `COS(=O)(=O)c1ccc(C)cc1`, “inactive”.

As to `O=S(=O)(c1ccc(Cl)cc1)c1ccc(Cl)cc1`, the half-maximal activity concentration (AC50) was 7.7 µM (active). In the case of `CCCCCCCCC(=O)NCc1ccc(O)c(OC)c1`, the AC50 is 27.3 µM (active).

As for `O=C(O)C(F)(F)C(F)(F)C(F)(F)C(F)(F)C(F)(F)C(F)(F)F`, the concentration at half-maximal activity (AC50) was 65.4 µM (active) and 72.5 µM (active); the molecule was classed as inactive. `C[C@H]1O[C@@H](O[C@H]2[C@@H](O)C[C@H](O[C@H]3[C@@H](O)C[C@H](O[C@H]4CC[C@@]5(C)[C@H](CC[C@@H]6[C@@H]5CC[C@]5(C)[C@@H](C7=CC(=O)OC7)CC[C@]65O)C4)O[C@@H]3C)O[C@@H]2C)C[C@H](O)[C@@H]1O`: the outcome was inactive.

As for `COC(=O)Cc1ccccc1`, the call was inactive. Same read-out and setting: for `Cn1sc(Cl)cc1=O` the value was “inactive”. Still for that read-out and setting: for `COC[C@H](C)N(C(=O)CCl)c1c(C)csc1C` the value was “inactive”; for `Cc1ccc(N)cc1Cl`, “inactive”. For the molecule `Clc1ccc(COC(Cn2ccnc2)c2ccc(Cl)cc2Cl)cc1` (stereo not given), the AC50 was 4.84 µM (active). For `O=C1C(Cl)=C(Cl)C(=O)c2ccccc21`, the call was inactive. The same measure, in the same setting: for `COc1cc(OC)nc(NC(=O)NS(=O)(=O)c2ncccc2C(=O)N(C)C)n1` the value was “inactive”; for `ClC(Cl)=C(Cl)C(Cl)=C(Cl)Cl`, “inactive”; for `ClC1=C(Cl)[C@]2(Cl)[C@@H]3[C@@H](Cl)[C@@H](Cl)C[C@@H]3[C@@]1(Cl)C2(Cl)Cl`, “inactive”. For the molecule `O=[N+]([O-])c1ccc2c3c(cccc13)CC2`, the AC50 is 22.7 µM (active). On the same count and under the same terms, under `CCOP(=S)(OCC)Oc1nc(Cl)c(Cl)cc1Cl` stands 46.8 µM (active).

For `CCc1ccccc1C`, the call was inactive. `CC(=O)OC(c1ccccc1)C(Cl)(Cl)Cl` (stereo not given): the molecule was called inactive. Regarding `ClCCBr`, the molecule was called inactive.

On to `Nc1ncc([N+](=O)[O-])s1`, for which the molecule was classed as inactive.

On to `CCOC(=O)CP(=O)(OCC)OCC`, for which the outcome was inactive. Still for that read-out and setting: under `CCOC(=O)Nc1cccc(OC(=O)Nc2ccccc2)c1` stands “inactive”; under `CC(C#N)CCC#N` (stereo not given), “inactive”.

In the case of `Oc1ccc(-c2ccccc2)cc1`, the result was inactive. With `C=C(C)C(=O)[O][Sn]([CH2]CCC)([CH2]CCC)[CH2]CCC`, the AC50 was 0.291 µM (active).

For `CN(C)P(=O)(N(C)C)N(C)C`, the call was inactive. Take `CCC[CH2][Sn]([CH2]CCC)([CH2]CCC)[O]C(=O)c1ccccc1`: the AC50 was 0.0116 µM (active).

For the molecule `ClCc1ccccn1`, the outcome was inactive.
